Source: PubChem BioAssay (EPA / NIEHS)
Where “and” joins values, the source holds several entries; their conditions need not be identical. Equal values may be shown once. Results filed as inconclusive are left out. The source holds several records for some structures; these can differ, active in one and inactive in another. Calls of active or inactive are those of the source. The calls were made as follows, unless noted: active = hit-call score of the fitted dose curve at least 0.9, where 1 is the maximum; inconclusive = response in the unintended direction; inactive = score below 0.9.

How the values were obtained:
[1] = target: Estrogen receptor (Homo sapiens) (UniProt P03372); experiment: OT_ERa_GFPERaERE_0120: Odyssey Thera (OT) 2-hour HeLa Transcription Induction Assay for Estrogen Receptor (AID 2283382)
Estrogen receptor (Homo sapiens), sequence (P03372 whole entry, looked up): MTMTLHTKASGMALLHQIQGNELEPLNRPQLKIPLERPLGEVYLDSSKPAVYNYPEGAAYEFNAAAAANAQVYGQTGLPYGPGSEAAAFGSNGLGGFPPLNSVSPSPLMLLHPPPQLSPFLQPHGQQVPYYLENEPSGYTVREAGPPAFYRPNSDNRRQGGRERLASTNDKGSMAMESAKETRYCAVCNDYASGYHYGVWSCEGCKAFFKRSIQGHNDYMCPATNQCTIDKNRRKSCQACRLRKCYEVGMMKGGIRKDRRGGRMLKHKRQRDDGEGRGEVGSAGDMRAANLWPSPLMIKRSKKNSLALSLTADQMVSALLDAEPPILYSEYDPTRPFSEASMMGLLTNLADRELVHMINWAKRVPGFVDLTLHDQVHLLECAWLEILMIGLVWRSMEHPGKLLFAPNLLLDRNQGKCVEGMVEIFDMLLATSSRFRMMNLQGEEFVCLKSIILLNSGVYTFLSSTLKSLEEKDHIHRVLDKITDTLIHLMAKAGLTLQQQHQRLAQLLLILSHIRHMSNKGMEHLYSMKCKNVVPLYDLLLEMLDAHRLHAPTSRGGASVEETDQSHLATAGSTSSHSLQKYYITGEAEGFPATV
How it was run: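 Cells (human cervical HeLa) receive compound, incubate 2 hours, then are imaged for fluorescent reporter induction. Images are quantified by high content analysis, and activity is fitted as gain of signal against DMSO.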

[2] = target: Retinoic acid receptor RXR-alpha (Homo sapiens) (UniProt P19793); experiment: OT_NURR1_NURR1RXRa_0480: Odyssey Thera (OT) 8-hour HEK293T Protein Complementation Assay for Nurr1/retinoid X receptor (RXR) (AID 2283385)
Retinoic acid receptor RXR-alpha (Homo sapiens), sequence (P19793 whole entry, looked up, the tested form may be a part): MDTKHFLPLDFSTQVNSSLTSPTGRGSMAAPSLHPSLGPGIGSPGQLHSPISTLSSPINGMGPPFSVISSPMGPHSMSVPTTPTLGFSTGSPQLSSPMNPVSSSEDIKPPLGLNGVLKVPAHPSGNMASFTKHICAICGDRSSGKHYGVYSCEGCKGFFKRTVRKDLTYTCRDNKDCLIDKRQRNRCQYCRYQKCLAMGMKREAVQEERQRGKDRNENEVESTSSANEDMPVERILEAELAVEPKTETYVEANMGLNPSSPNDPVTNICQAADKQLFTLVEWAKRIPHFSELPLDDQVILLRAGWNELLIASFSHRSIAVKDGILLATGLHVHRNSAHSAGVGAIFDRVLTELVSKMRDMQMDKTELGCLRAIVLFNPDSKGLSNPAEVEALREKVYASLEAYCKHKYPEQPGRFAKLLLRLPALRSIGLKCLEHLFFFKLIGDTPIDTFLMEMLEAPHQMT
How it was run: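 Interaction of bait and prey reconstitutes a functional reporter, whose fluorescence was measured in HEK293T cells dosed with compound for 8 hours. Signal gain relative to DMSO defined the single endpoint.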

[3] = target: Retinoic acid receptor RXR-alpha (Homo sapiens) (UniProt P19793); experiment: OT_NURR1_NURR1RXRa_1440: Odyssey Thera (OT) 24-hour HEK293T Protein Complementation Assay for Nurr1/retinoid X receptor (RXR) (AID 2283386)
How it was run: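 Steps: fragment-tagged Nurr1 and RXRα expressed in HEK293T; compounds added; after 24 h, complemented reporter quantified by fluorescence intensity; signal increase over DMSO fitted as the single endpoint.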

[4] = target: Peroxisome proliferator-activated receptor gamma (Homo sapiens) (UniProt P37231); experiment: OT_PPARg_PPARgSRC1_0480: Odyssey Thera (OT) 8-hour Protein-Complementation Assay for Peroxisome Proliferator-activated Receptor Gamma / SRC-1 Co-activator (AID 2283387);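 also: nuclear to cytoplasmic split Venus YFP fluorescence ratio reporting PPARg SRC-1 interaction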
Peroxisome proliferator-activated receptor gamma (Homo sapiens), sequence (P37231 whole entry, looked up, the tested form may be a part): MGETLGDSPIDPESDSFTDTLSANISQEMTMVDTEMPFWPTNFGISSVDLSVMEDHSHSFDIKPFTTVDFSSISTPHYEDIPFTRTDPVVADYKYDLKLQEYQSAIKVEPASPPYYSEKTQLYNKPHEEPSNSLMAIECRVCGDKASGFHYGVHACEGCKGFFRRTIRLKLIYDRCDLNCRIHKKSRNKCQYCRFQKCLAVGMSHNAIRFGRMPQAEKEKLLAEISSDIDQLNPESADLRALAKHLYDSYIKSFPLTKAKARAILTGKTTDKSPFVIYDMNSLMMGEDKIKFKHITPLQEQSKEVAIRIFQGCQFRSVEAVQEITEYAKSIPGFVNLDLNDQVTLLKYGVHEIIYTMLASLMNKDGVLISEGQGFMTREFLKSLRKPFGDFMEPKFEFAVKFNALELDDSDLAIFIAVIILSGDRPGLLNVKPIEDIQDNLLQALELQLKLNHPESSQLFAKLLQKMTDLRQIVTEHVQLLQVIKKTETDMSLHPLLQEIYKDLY
How it was run: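 Split-YFP (IFP1/IFP2) PPARg/SRC-1 reporter, HEK293T, 37 °C, 5% CO2; 8 h compound; formaldehyde fix + Draq5; high-content imaging, N/C ratio, ≥350 cells/image, positive direction vs DMSO.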

[5] = target: Peroxisome proliferator-activated receptor gamma (Homo sapiens) (UniProt P37231); experiment: OT_PPARg_PPARgSRC1_1440: Odyssey Thera (OT) 24-hour Protein-Complementation Assay for Peroxisome Proliferator-activated Receptor Gamma/ SRC-1 Co-activator (AID 2283388);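 also: nuclear to cytoplasmic ratio of reconstituted Venus YFP fluorescence in fixed imaged cells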
How it was run: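 Protein-fragment complementation between PPARg and coactivator SRC-1 was measured by fluorescence imaging in transiently transfected HEK293T cells after 24 h treatment. Signal was quantified as N/C ratio in the 488 nm channel, with DMSO as negative control.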

[6] = target: Bile acid receptor (Homo sapiens) (UniProt Q96RI1); experiment: OT_FXR_FXRSRC1_0480: Odyssey Thera (OT) 8-hour HEK293T Protein-Complementation Assay for Farnesoid X receptor/SRC-1 Co-activator (AID 2283383)
Bile acid receptor (Homo sapiens), sequence (Q96RI1 whole entry, looked up, the tested form may be a part): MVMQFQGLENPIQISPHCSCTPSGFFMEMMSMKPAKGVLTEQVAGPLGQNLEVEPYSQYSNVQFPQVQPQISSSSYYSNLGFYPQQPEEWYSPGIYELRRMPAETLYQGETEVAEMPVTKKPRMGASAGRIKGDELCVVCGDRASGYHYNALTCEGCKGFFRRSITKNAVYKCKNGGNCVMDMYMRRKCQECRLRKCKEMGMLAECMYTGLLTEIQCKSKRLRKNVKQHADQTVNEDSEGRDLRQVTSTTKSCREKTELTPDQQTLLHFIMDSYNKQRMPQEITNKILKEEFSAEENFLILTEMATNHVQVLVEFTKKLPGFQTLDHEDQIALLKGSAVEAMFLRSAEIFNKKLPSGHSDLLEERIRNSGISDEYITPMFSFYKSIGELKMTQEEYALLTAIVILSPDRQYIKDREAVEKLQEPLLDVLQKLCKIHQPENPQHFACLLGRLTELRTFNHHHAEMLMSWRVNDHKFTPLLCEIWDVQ
How it was run: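 PCA, HEK293T, 8 h compound exposure; FXR–SRC-1 binding reconstitutes split reporter; fluorescence intensity; positive-direction fit vs DMSO.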

[7] = target: Bile acid receptor (Homo sapiens) (UniProt Q96RI1); experiment: OT_FXR_FXRSRC1_1440: Odyssey Thera (OT) 24-hour HEK293T Protein-Complementation Assay for Farnesoid X receptor/SRC-1 Co-activator (AID 2283384)
How it was run: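 Measures ligand-driven FXR–SRC-1 co-activator recruitment in HEK293T via fragment complementation, fluorescence intensity at 24 h. DMSO served as negative control and baseline for gain-of-signal fitting.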

[8] = CEETOX_H295R_11DCORT: CeeTox H295R High-throughput Steroidogenesis Assay for 11-Deoxycortisol (11DCORT) (AID 2283432; active = hit-call score of the fitted dose curve at least 0.9, where 1 is the maximum; inactive = score below 0.9;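 as to AC50: human adrenal H295R cells prestimulated with 10 µM forskolin for 48 h; 11-deoxycortisol secreted into the medium measured by LC-MS/MS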); conditions: actives raise or lower the signal
How it was run: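 Steroidogenesis in human H295R cells: 48 h chemical exposure after forskolin priming, 11-deoxycortisol measured by LC-MS/MS.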

[9] = CEETOX_H295R_OHPREG: CeeTox H295R High-throughput Steroidogenesis Assay for OH-Pregnenolone (OHPREG) (AID 2283434; active = hit-call score of the fitted dose curve at least 0.9, where 1 is the maximum; inactive = score below 0.9); conditions: actives raise or lower the signal
How it was run: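 H295R, 10 uM forskolin pre-stim 48 h; test chemical 48 h, 0.1% DMSO final. MTBE extraction, reverse-phase C18 HPLC-ESI+ MS/MS of medium. Gain/loss vs DMSO; viability by MTT in same wells.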

[10] = CEETOX_H295R_OHPROG: CeeTox H295R High-throughput Steroidogenesis Assay for OH-Progesterone (OHPROG) (AID 2283435; active = hit-call score of the fitted dose curve at least 0.9, where 1 is the maximum; inactive = score below 0.9;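 as to AC50: human adrenal H295R cells primed 48 h with 10 µM forskolin; 17alpha-hydroxyprogesterone secreted into medium measured by HPLC-MS/MS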); conditions: actives raise or lower the signal
How it was run: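 Steps: seed H295R cells and adhere overnight; stimulate with 10 uM forskolin for 48 h; replace with chemical-containing medium (0.1% DMSO) for 48 h; extract medium with MTBE; quantify 17alpha-hydroxyprogesterone by reverse-phase C18 HPLC-MS/MS against a 7-point curve.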

With `Cc1ccc(C(C)C)cc1` the outcome [1] was “inactive”, the outcome [2] was “inactive” and the outcome [3] was “inactive”. For the same molecule, the outcome [4] was “inactive” and the outcome [5] was “inactive”.
With `COc1ccc2cc(S(=O)(=O)N[C@H](CC(=O)N[C@H](Cc3ccc(CN4[C@H](C)CCC[C@@H]4C)cc3)C(=O)N(C)C(C)C)c3ccc4c(c3)OCO4)ccc2c1` the AC50 [1] was 28.6 µM (active), the AC50 [6] was 11.1 µM (active) and the AC50 [2] was 11.1 µM (active). For the same molecule, the outcome [4] was “inactive” and the outcome [5] was “inactive”.
For `CCO[Si](CCCNC(N)=O)(OCC)OCC`, the outcome [1] was “inactive”, the outcome [7] was “inactive” and the outcome [2] was “inactive”. The outcome [4] was “inactive” and the outcome [5] was “inactive”.
In the case of `CC1=CC(=O)/C(=C(/C)O)C(=O)O1`, the outcome [1] is reported as “inactive”, the outcome [7] is reported as “inactive” and the outcome [2] is reported as “inactive”. The outcome [3] was “inactive”, the outcome [4] was “inactive” and the outcome [5] was “inactive”.
In the case of `c1ccc2ccccc2c1`, the outcome [1] is reported as “inactive”, the outcome [7] is reported as “inactive” and the outcome [3] is reported as “inactive”. The outcome [4] was “inactive” and the outcome [5] was “inactive”.
In the case of `CC[C@@H]1C[C@H](N(Cc2cc(C(F)(F)F)cc(C(F)(F)F)c2)C(C)=O)c2cc(C(F)(F)F)ccc2N1C(=O)OC(C)C`, the outcome [1] is reported as “inactive”, the outcome [2] is reported as “inactive” and the outcome [3] is reported as “inactive”. For the same molecule, the outcome [4] was “inactive” and the outcome [5] was “inactive”.
With `CCCCCCCCN(C)CCCCCCCC` the outcome [1] was “inactive”, the outcome [2] was “inactive” and the outcome [3] was “inactive”. The outcome [4] was “inactive”, the outcome [5] was “inactive” and the outcome [8] was “inactive”. For the same molecule, the outcome [9] was “inactive” and the AC50 [10] was 50 µM (active).
In the case of `CCCCCCCCCCCC[N+](C)(C)C`, the outcome [4] is reported as “inactive”, the outcome [5] is reported as “inactive” and the outcome [8] is reported as “inactive”. The outcome [9] was “inactive” and the outcome [10] was “inactive”.
In the case of `Cc1occc1C(=O)Nc1ccc(C(=O)N2CCC(F)(F)/C(=C\C(=O)N3CCC(N4CCCCC4)CC3)c3ccccc32)cc1`, the outcome [1] is reported as “inactive”, the AC50 [2] is reported as 28.6 µM (active) and the AC50 [3] is reported as 28.3 µM (active). For the same molecule, the outcome [4] was “inactive” and the outcome [5] was “inactive”.
With `O=C(O)Cc1cc(I)c(Oc2ccc(O)c(I)c2)c(I)c1` the AC50 [7] was 28.6 µM (active) and 29 µM (active) and 23.8 µM (active), the outcome [4] was “inactive” and the outcome [5] was “inactive”.
In the case of `CN(C)c1ccc(C(=C2C=CC(=[N+](C)C)C=C2)c2ccc(N(C)C)cc2)cc1`, the outcome [1] is reported as “inactive”, the outcome [4] is reported as “inactive” and the outcome [5] is reported as “inactive”.
With `O=c1c(-c2ccc(O)cc2)coc2cc(O)cc(O)c12` the AC50 [7] was 18.9 µM (active) and 20.5 µM (active) and 18.6 µM (active), the outcome [7] was “inactive” and the AC50 [2] was 29 µM (active) [middle of 4 runs]. The outcome [2] was “inactive”, the outcome [3] was “inactive” and the outcome [4] was “inactive”. For the same molecule, the outcome [5] was “inactive”, the AC50 [8] was 11.9 µM (active) and the AC50 [10] was 30.5 µM (active).
For `CCCC(=O)OCCC(C)C`, the outcome [7] was “inactive”, the outcome [2] was “inactive” and the outcome [3] was “inactive”. For the same molecule, the outcome [4] was “inactive” and the outcome [5] was “inactive”.
For `Cc1cc(F)ccc1-c1cc(N2CC[C@@H](O)[C@H]2CO)ncc1N(C)C(=O)C(C)(C)c1cc(C(F)(F)F)cc(C(F)(F)F)c1`, the outcome [1] was “inactive”, the AC50 [3] was 9.74 µM (active) and the outcome [4] was “inactive”. The outcome [5] was “inactive”.
In the case of `Oc1ccc2ccccc2c1`, the outcome [3] is reported as “inactive”, the outcome [4] is reported as “inactive” and the outcome [5] is reported as “inactive”. The outcome [8] was “inactive”, the outcome [9] was “inactive” and the AC50 [10] was 13.8 µM (active).
In the case of `CCCCCCCCCC(=O)O`, the outcome [2] is reported as “inactive”, the outcome [3] is reported as “inactive” and the outcome [5] is reported as “inactive”.
For `O=c1[nH]sc2ccccc12`, the outcome [1] was “inactive”, the outcome [4] was “inactive” and the outcome [5] was “inactive”.
In the case of `O=C1CCC(C2CCCCC2)CC1`, the AC50 [7] is reported as 38.4 µM (active), the outcome [7] is reported as “inactive” and the outcome [2] is reported as “inactive”. For the same molecule, the outcome [3] was “inactive”, the outcome [4] was “inactive” and the outcome [5] was “inactive”. The outcome [8] was “inactive”, the AC50 [9] was 80.4 µM (active) and the AC50 [10] was 76.8 µM (active).
With `O=C1O[C@H]([C@@H](O)CO)C(O)=C1O` the outcome [3] was “inactive”, the outcome [4] was “inactive” and the outcome [5] was “inactive”.
With `Oc1ccccc1` the outcome [7] was “inactive”, the outcome [2] was “inactive” and the outcome [3] was “inactive”. For the same molecule, the outcome [4] was “inactive” and the outcome [5] was “inactive”.
With `CC1(C)NC(=O)N(c2ccc([N+](=O)[O-])c(C(F)(F)F)c2)C1=O` the outcome [7] was “inactive”, the outcome [2] was “inactive” and the outcome [3] was “inactive”. For the same molecule, the outcome [4] was “inactive” and the outcome [5] was “inactive”.
In the case of `CC/C(=C(/CC)c1ccc(O)cc1)c1ccc(O)cc1`, the outcome [7] is reported as “inactive”, the outcome [2] is reported as “inactive” and the outcome [3] is reported as “inactive”.
